# From PubChem BioAssay AID1159580 (chemical genetic matrix, 2015)
# Out of some 5,500 compounds screened, about 2,000 (36%) were called active. About 18% were inconclusive and are not listed. The list shows a part of the results. Unmarked numbers belong to inactive results. Cut-off read from the data, not from the text of the source: active = normalized growth mostly below about 0.91 (no sharp cut-off); inconclusive = no clear call, values can overlap the other calls; inactive = mostly above about 0.92.
# Test: chemical genetic growth profiling, strain panel (AID 1159580);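 note: tested at 20 µM; growth read once vehicle control cultures reached saturation at 30 °C; 1 = growth at the plate median or of vehicle wells; lower values mean less growth of the strain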
# Conditions: S. cerevisiae deletion strains, growth OD
compound,measurement,setting,value
CC1(C)CC[C@@]2(C(=O)O)C(C1)C1=CCC3[C@@]4(C)CC[C@H](O)C(C)(C)C4CC[C@@]3(C)[C@]1(C)C[C@@H]2O (stereo not given in full),normalized growth,"locus YJL187C, strain SWE1 (second series), stronger effect = lower value",1.02
same,normalized growth,"locus YJL187C, strain SWE1, stronger effect = lower value",1.01
same,normalized growth,"locus YJR043C, strain POL32, stronger effect = lower value",1.02
same,normalized growth,"locus YKL009W, strain mrt4, stronger effect = lower value",1.16 [resistant] (active)
same,normalized growth,"locus YKL068W, stronger effect = lower value",1.19 [resistant] (active)
same,normalized growth,"locus YKL085W, strain MDH1 (second series), stronger effect = lower value",1.24 [resistant] (active)
same,normalized growth,"locus YKL085W, strain MDH1, stronger effect = lower value",1.24 [resistant] (active)
same,normalized growth,"locus YKL160W, strain elf1, stronger effect = lower value",0.995
same,normalized growth,"locus YKL190W, strain CNB1, stronger effect = lower value",1.03
same,normalized growth,"locus YKR001C, strain vps1, stronger effect = lower value",1.03
same,normalized growth,"locus YKR026C, strain gcn3, stronger effect = lower value",0.988
same,normalized growth,"locus YKR091W, strain srl3, stronger effect = lower value",1.01
same,normalized growth,"locus YLL001W, strain dnm1, stronger effect = lower value",1.02
same,normalized growth,"locus YLL026W, stronger effect = lower value",1.01
same,normalized growth,"locus YLL041C, strain sdh2, stronger effect = lower value",1.01
same,normalized growth,"locus YLR027C, strain aat2, stronger effect = lower value",1.02
same,normalized growth,"locus YLR039C, strain RIC1, stronger effect = lower value",0.866
same,normalized growth,"locus YLR058C, strain SHM2, stronger effect = lower value",1.03
same,normalized growth,"locus YLR102C, strain apc9, stronger effect = lower value",1.02
same,normalized growth,"locus YLR221C, strain rsa3, stronger effect = lower value",1.02
same,normalized growth,"locus YLR258W, strain gsy2, stronger effect = lower value",1.01
same,normalized growth,"locus YLR262C, strain YPT6 (second series), stronger effect = lower value",0.871
same,normalized growth,"locus YLR262C, strain YPT6, stronger effect = lower value",0.827
same,normalized growth,"locus YLR268W, strain sec22, stronger effect = lower value",1.01
same,normalized growth,"locus YLR320W, strain mms22, stronger effect = lower value",1.02
same,normalized growth,"locus YLR330W, strain CHS5, stronger effect = lower value",1.03
same,normalized growth,"locus YLR342W, strain FKS1 (second series), stronger effect = lower value",0.97
same,normalized growth,"locus YLR342W, strain FKS1, stronger effect = lower value",1.02
same,normalized growth,"locus YLR357W, strain rsc2, stronger effect = lower value",1
same,normalized growth,"locus YLR370C, strain arc18, stronger effect = lower value",1.02
same,normalized growth,"locus YLR371W, strain rom2, stronger effect = lower value",1.01
same,normalized growth,"locus YLR384C, strain iki3, stronger effect = lower value",1.02
same,normalized growth,"locus YLR418C, strain cdc73, stronger effect = lower value",1.19 [resistant] (active)
same,normalized growth,"locus YML016C, strain PPZ1, stronger effect = lower value",1.03
same,normalized growth,"locus YML032C, strain rad52, stronger effect = lower value",1.02
same,normalized growth,"locus YML120C, strain ndi1, stronger effect = lower value",1.02
same,normalized growth,"locus YML124C, strain tub3, stronger effect = lower value",1.05
same,normalized growth,"locus YMR058W, strain fet3, stronger effect = lower value",1.03
same,normalized growth,"locus YMR078C, strain ctf18, stronger effect = lower value",1.03
same,normalized growth,"locus YMR125W, strain sto1, stronger effect = lower value",1.03
same,normalized growth,"locus YMR129W, stronger effect = lower value",1.02
same,normalized growth,"locus YMR205C, strain PFK2, stronger effect = lower value",0.984
same,normalized growth,"locus YMR223W, strain ubp8, stronger effect = lower value",1.01
same,normalized growth,"locus YMR231W, strain pep5, stronger effect = lower value",1.01
same,normalized growth,"locus YMR307W, strain GAS1, stronger effect = lower value",0.909
same,normalized growth,"locus YNL067W, strain RPL9B, stronger effect = lower value",1.02
same,normalized growth,"locus YNL071W, strain lat1, stronger effect = lower value",1.01
same,normalized growth,"locus YNL128W, strain TEP1, stronger effect = lower value",0.874
same,normalized growth,"locus YNL153C, strain GIM3, stronger effect = lower value",1.02
same,normalized growth,"locus YNL209W, strain ssb2, stronger effect = lower value",1.03
same,normalized growth,"locus YNL233W, strain BNI4, stronger effect = lower value",1.03
same,normalized growth,"locus YNL248C, strain rpa49, stronger effect = lower value",1.01
same,normalized growth,"locus YNL250W, strain rad50, stronger effect = lower value",1.04
same,normalized growth,"locus YNL271C, strain bni1, stronger effect = lower value",1.02
same,normalized growth,"locus YNL298W, strain CLA4, stronger effect = lower value",1.02
same,normalized growth,"locus YNL307C, strain MCK1, stronger effect = lower value",1.05
same,normalized growth,"locus YNL322C, strain KRE1 (second series), stronger effect = lower value",0.998
same,normalized growth,"locus YNR049C, strain mso1, stronger effect = lower value",1.01
same,normalized growth,"locus YNR052C, strain pop2, stronger effect = lower value",1.03
same,normalized growth,"locus YOL006C, strain TOP1, stronger effect = lower value",1.17
same,normalized growth,"locus YOL012C, strain htz1",1.06
same,normalized growth,"locus YOL147C, strain pex11, stronger effect = lower value",1.03
same,normalized growth,"locus YOR001W, strain rrp6, stronger effect = lower value",1
same,normalized growth,"locus YOR061W, strain CKA2, stronger effect = lower value",1
same,normalized growth,"locus YOR069W, strain VPS5, stronger effect = lower value",1.01
same,normalized growth,"locus YOR070C, strain gyp1, stronger effect = lower value",1.03
same,normalized growth,"locus YOR080W, strain dia2, stronger effect = lower value",1.01
same,normalized growth,"locus YOR083W, strain WHI5, stronger effect = lower value",0.996
same,normalized growth,"locus YOR106W, strain vam3, stronger effect = lower value",1
same,normalized growth,"locus YOR136W, strain idh2, stronger effect = lower value",1.04
same,normalized growth,"locus YOR144C, strain elg1, stronger effect = lower value",1.03
same,normalized growth,"locus YOR184W, strain ser1, stronger effect = lower value",1
same,normalized growth,"locus YOR265W, strain rbl2, stronger effect = lower value",1.03
same,normalized growth,"locus YOR270C, strain vph1, stronger effect = lower value",1.11
same,normalized growth,"locus YOR290C, strain snf2, stronger effect = lower value",0.991
same,normalized growth,"locus YOR316C, strain cot1, stronger effect = lower value",1.03
same,normalized growth,"locus YPL051W, strain arl3, stronger effect = lower value",0.99
same,normalized growth,"locus YPL078C, strain atp4, stronger effect = lower value",1.02
same,normalized growth,"locus YPL106C, strain sse1, stronger effect = lower value",1.03
same,normalized growth,"locus YPL240C, strain hsp82, stronger effect = lower value",1.01
same,normalized growth,"locus YPR119W, strain clb2, stronger effect = lower value",1.03
same,normalized growth,"locus YPR141C, strain kar3, stronger effect = lower value",1.05
same,normalized growth,"locus YPR163C, strain tif3, stronger effect = lower value",1.05
same,normalized growth,"locus YPR167C, strain met16, stronger effect = lower value",1.04
same,normalized growth,"strain wtn01, stronger effect = lower value",1.05
